Laboratory results published in PubChem BioAssay (NCI).
This is part of a sample that, as a whole, favours compounds with a hit. Of some 79,000 tested, about 15% had one in any assay. Values without a mark were called inactive. Active and inactive are the calls of the source. Rule as the data show it: active = growth inhibition above about 70%; inactive = the rest.

Tests used:
[1] = NCI Yeast Anticancer Drug Screen. Data for the rad50 strain (AID 155);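 also: 0% = growth of vehicle-only cultures of the same strain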; conditions: S. cerevisiae rad50 strain growth inhibition; at 50.0 µM; active compounds read high
Outline: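 Growth of the mutant yeast was measured after compound exposure and referenced to vehicle-treated cultures.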

[2] = NCI Yeast Anticancer Drug Screen. Data for the mec2-1 strain (AID 157); conditions: S. cerevisiae mec2-1 strain, at 50.0 µM, active compounds read high
Outline: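 Vehicle-treated cultures served as reference for growth inhibition of compound-exposed mec2-1 yeast.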

[3] = NCI Yeast Anticancer Drug Screen. Data for the sgs1 mgt1 strain (AID 161);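 also: 0% = growth of cultures given vehicle only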; conditions: S. cerevisiae sgs1 mgt1 strain, at 50.0 µM, active compounds read high
Outline: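 Test agents were incubated with a DNA-repair-mutant yeast strain. Growth was then read and compared against vehicle-treated controls.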

[4] = NCI Yeast Anticancer Drug Screen. Data for the cln2 rad14 strain (AID 165);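 also: 0% = growth equal to vehicle treated cultures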; conditions: S. cerevisiae cln2 rad14 strain, at 50.0 µM, active compounds read high
Outline: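 Each compound was tested on cln2 rad14 yeast. Inhibition of growth was calculated against vehicle-exposed controls.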

[5] = NCI Yeast Anticancer Drug Screen. Data for the bub3 strain (AID 167); conditions: S. cerevisiae bub3 mutant strain, at 50.0 µM, active compounds read high
Outline: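 Whole-cell yeast assay. The mutant strain was incubated with compounds, and growth inhibition was determined by comparison with vehicle-treated cells.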

[6] = NCI Yeast Anticancer Drug Screen. Data for the mlh1 rad18 strain (AID 175); conditions: S. cerevisiae mlh1 rad18 strain growth inhibition; at 50.0 µM; active compounds read high
Outline: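 Vehicle-treated cultures served as the reference for growth inhibition in a yeast strain carrying DNA damage repair alterations exposed to each compound.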

Structure (SMILES)	growth inhibition [1]	growth inhibition [2]	growth inhibition [3]	growth inhibition [4]	growth inhibition [5]	growth inhibition [6]
O=[N+]([O-])c1cc(Br)c2ccccc2c1	6.7%	4.9%	6.45%	2%	18.2%	15.1%
COC(=O)C12c3ccccc3C3C(c4ccccc41)C32 (configuration not stated)	11.9%	13.5%	22.8%	17.6%	2.2%	20.6%
Nc1ncnc(N)c1NC(=O)c1cccc(F)c1	0.15%	-1.3%	-3.7%	-39.2%	-8.35%	1.5%
CC(=O)Nc1ccc(NC(=O)Nc2cc(Cl)ccc2C)cc1	14.3%	5.05%	0.7%	13.1%	17.8%	5.1%
O=C1c2ccccc2C(=O)c2c(NCCNC(=O)C3CCCN3)ccc(NCCNC(=O)C3CCCN3)c21 (configuration not stated)	-1.25%	-11.7%	21.8%	3.4%	-3.7%	-85.5%
O=c1[nH]c(=O)n(COCCO)cc1-c1ccccc1	-8.75%	-5.65%	1.9%	5.75%	-1.25%	-2.9%
O=C(NC1CCCCC1)Oc1ccc(Cl)cc1Cl	4.8%	23.9%	28.2%	-8.45%	35.6%	31.9%
CCCC(F)C(=O)OCC (configuration not stated)	11.5%	-6.35%	5.4%	-9.35%	10%	0.3%
O=C(Cc1ccccn1)c1cccnc1	-1.15%	-9.7%	-4.75%	-27.2%	-17%	-4.25%
CC(=O)Nc1ccc(C(=O)NN2C(=O)C(Cl)/C2=C/c2ccco2)cc1 (configuration not stated)	1.1%	-8.55%	-28.8%	-4.75%	-22.8%	-20.4%
CCCCC(CC)CO (configuration not stated)	-12.4%	-25%	-32.7%	-108%	-16.5%	-20.3%
CC(=O)CC(OC(C)=O)C1=CCC2C(CC1C)OC(=O)C2C (configuration not stated)	45.8%	9.8%	-22.6%	-0.65%	-36.5%	-56.6%
OC1C2CCC3C2CC(C(O)(c2ccccc2)c2ccccc2)C13 (configuration not stated)	-0.2%	-23.6%	-8.75%	-13.2%	-50%	-15.4%
CC[N+](C)(C)CCOP(=O)(c1ccccc1)c1ccccc1	2.4%	6.35%	-15.1%	4.6%	-2.2%	9.5%
O=C(NC(c1ccccc1)C(O)C(=O)OCc1ccc2c(c1)C(=O)c1ccccc1C2=O)c1ccccc1 (configuration not stated)	10.9%	15.4%	-23.3%	-0.15%	-8.9%	20.6%
O=C1NCC/C1=C\c1ccccc1	-7.2%	-10.7%	-4.6%	-8.05%	-6.65%	-15.4%
CC1OC1P(=O)(O)O (configuration not stated)	16.6%	-5.9%	-4.55%	1.7%	-3.3%	-6.55%
Nc1ccc([N+](=O)[O-])cc1C(=O)Oc1ccccn1	9.15%	5%	8.5%	10.8%	-3.6%	19%
N#C/C(=C\c1ccc2[nH]ccc2c1)C(=O)NCCCCNC(=O)/C(C#N)=C/c1ccc2[nH]ccc2c1	5.35%	23.2%	10.4%	-21.4%	9.65%	5.7%

Structure (SMILES)	growth inhibition [1]	growth inhibition [2]	growth inhibition [3]	growth inhibition [4]	growth inhibition [5]	growth inhibition [6]
C=C1C(=O)OC2CC3(C)C=CC(=O)C(=C)C3CC12 (configuration not stated)	6.75%	20.6%	34.4%	39.9%	26.8%	23.4%
Cc1cc(C)c(N)cc1C	3.9%	13%	-20.4%	-43.5%	-2.2%	-2.5%
CC(C)(C)CC(C)(C)NC(=O)CCl	-6.05%	2.15%	2.6%	-4.85%	10.3%	-5.45%
CC(=O)N(C)O	21.2%	17.4%	-4.05%	-5.85%	-19.9%	-0.4%
Cc1c(-c2ccc3c(c2)COC3)sc(N)c1C#N	4.7%	-4.3%	27.2%	24.3%	47.8%	-5.4%
Cc1ccc(C(C(=O)O)C(Cl)(Cl)Cl)cc1 (configuration not stated)	6.7%	-11%	-0.75%	0.7%	-6.45%	4.65%
CCOC(=O)C1CCCC1S(=O)(=O)c1ccc(C)cc1 (configuration not stated)	-20%	-15.3%	-27.4%	21.9%	1.75%	-3.5%
Cn1nc(-c2ccccc2)c([N+](=O)[O-])c1NCc1ccccc1	-0.8%	-1.95%	-4.4%	-29.1%	6.4%	1.15%
CC1=CC(O)C(Br)C(C)(C)C12CCC(C)(Cl)C(Br)C2 (configuration not stated)	90.1% (active)	91% (active)	89.8% (active)	81.8% (active)	89.9% (active)	89.3% (active)
CCOC(=O)C(/C=N/C(=S)Nc1c(C)cccc1C)=C(/O)c1ccccc1	-50.3%	-21.6%	-26.1%	-18.6%	-21.2%	-33.4%
CC1=CC2=C(C(N)=O)C(=O)OC2(C)C(c2ccccc2)C1 (configuration not stated)	-19.9%	-6.75%	4.65%	7%	1.85%	5.7%
O=Cc1[nH]c(=S)[nH]c(=O)c1Cc1cccc(Cl)c1	63.9%	35.2%	83.2% (active)	56.2%	77.5% (active)	83.2% (active)
C=CCOC(=O)OC(C)C(=O)OCC=C (configuration not stated)	27%	13.1%	15.4%	7.55%	-2.25%	-2.5%
CCN(CC)c1ccc(CO)cc1	7.65%	4.8%	-22.8%	-9.85%	-1.05%	-13.2%
CCOC(=O)/C(C)=C/CC1=C(O)c2ccccc2C(=O)C1=O	7.3%	23.7%	14.1%	16.2%	1.95%	16.8%
CCCCCCCCCCCC(=O)CCCCCCCCCCC	4%	2.2%	2.75%	-33.9%	-4.15%	-2.7%
CCN(CC)c1nc2ccccc2o1	-16.9%	16%	3.7%	-36.8%	-19.9%	-9.2%
Cc1ccc(C)c(CNC(=O)C2CCCCC2C(=O)O)c1 (configuration not stated)	9.3%	33.6%	37.2%	-0.6%	34.6%	-3.2%
